According to PubChem BioAssay AID1159580 (chemical genetic matrix, 2015):
Several values for one entry are separate records, joined by “and”; a condition that tells them apart may be missing. Equal entries are not always repeated. In all, about 5,500 compounds went through this assay and about 2,000 (36%) were called active. About 18% were inconclusive and are not listed. Rule as the data show it: active = normalized growth mostly below about 0.91 (no sharp cut-off); inconclusive = no clear call, values can overlap the other calls; inactive = mostly above about 0.92. Some of the results follow.

Assay: chemical genetic growth profiling, strain panel (AID 1159580);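 also: tested at 20 µM; growth read once vehicle control cultures reached saturation at 30 °C; 1 = growth at the plate median or of vehicle wells; lower values mean less growth of the strain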
Conditions: S. cerevisiae deletion strains, growth OD

Measured: normalized growth

Nc1nc2ncc(CNc3ccc(C(=O)N[C@@H](CCC(=O)O)C(=O)O)cc3)nc2c(=O)[nH]1
inactive: locus YAL021C, strain ccr4, stronger effect = lower value 0.993 | locus YAL026C, strain drs2, stronger effect = lower value 1.01 | locus YAL030W, strain snc1, stronger effect = lower value 0.998 | locus YBL061C, strain skt5, stronger effect = lower value 1 | locus YBR009C, strain hhf1, stronger effect = lower value 1.01 | locus YBR021W, strain FUR4, stronger effect = lower value 1.04 | locus YBR023C, strain chs3, stronger effect = lower value 0.995 | locus YBR171W, strain sec66, stronger effect = lower value 0.996 | locus YBR229C, strain ROT2, stronger effect = lower value 0.992 | locus YBR231C, strain swc5, stronger effect = lower value 0.996 | locus YBR279W, strain paf1, stronger effect = lower value 0.996 | locus YCL011C, strain gbp2, stronger effect = lower value 1 | locus YCL016C, strain dcc1, stronger effect = lower value 0.998 | locus YCL029C, strain bik1, stronger effect = lower value 0.976 | locus YCL061C, strain MRC1, stronger effect = lower value 0.998 | locus YCL069W, strain vba3, stronger effect = lower value 1 | locus YCR088W, strain abp1, stronger effect = lower value 1 | locus YDL005C, strain med2, stronger effect = lower value 1 | locus YDL035C, strain GPR1, stronger effect = lower value 0.995 | locus YDL040C, strain nat1, stronger effect = lower value 0.995 | locus YDL074C, strain BRE1, stronger effect = lower value 0.993 | locus YDL101C, strain DUN1, stronger effect = lower value 0.996 | locus YDL185W, strain tfp1, stronger effect = lower value 0.956 | locus YDL192W, strain arf1, stronger effect = lower value 0.976 | locus YDR001C, strain nth1, stronger effect = lower value 0.997 | locus YDR069C, strain doa4, stronger effect = lower value 0.999 | locus YDR101C, strain arx1, stronger effect = lower value 0.982 | locus YDR137W, strain rgp1, stronger effect = lower value 1.03 | locus YDR159W, strain sac3, stronger effect = lower value 1.01 | locus YDR162C, strain NBP2, stronger effect = lower value 1.02 | locus YDR195W, strain ref2 0.993 | locus YDR297W, strain sur2, stronger effect = lower value 0.997 | locus YDR318W, strain mcm21, stronger effect = lower value 0.99 | locus YDR334W, strain swr1, stronger effect = lower value 1 | locus YDR335W, strain msn5, stronger effect = lower value 0.997 | locus YDR388W, stronger effect = lower value 0.976 | locus YDR392W, strain spt3, stronger effect = lower value 0.941 | locus YDR502C, strain sam2, stronger effect = lower value 0.986 | locus YEL003W, strain gim4, stronger effect = lower value 1.01 | locus YEL037C, strain rad23, stronger effect = lower value 1 | locus YEL061C, strain CIN8 (second series), stronger effect = lower value 1 | locus YEL061C, strain CIN8, stronger effect = lower value 0.988 | locus YER015W, strain faa2, stronger effect = lower value 1 | locus YER016W, strain bim1, stronger effect = lower value 1.01 | locus YER110C, stronger effect = lower value 0.952 | locus YER111C, strain swi4, stronger effect = lower value 0.985 | locus YER155C, strain BEM2 (second series), stronger effect = lower value 1.01 | locus YER155C, strain BEM2, stronger effect = lower value 0.986 | locus YER167W, strain BCK2, stronger effect = lower value 0.99 | locus YFR010W, strain ubp6, stronger effect = lower value 1.01 | locus YGL078C, strain dbp3, stronger effect = lower value 0.998 | locus YGL086W, strain mad1, stronger effect = lower value 0.968 | locus YGL167C, strain pmr1, stronger effect = lower value 1 | locus YGL173C, strain kem1, stronger effect = lower value 0.996 | locus YGL227W, strain vid30, stronger effect = lower value 0.993 | locus YGL240W, strain doc1, stronger effect = lower value 1.02 | locus YGL248W, strain PDE1, stronger effect = lower value 1.01 | locus YGL253W, strain hxk2, stronger effect = lower value 0.993 | locus YGR078C, strain PAC10, stronger effect = lower value 1.03 | locus YGR135W, strain pre9, stronger effect = lower value 1 | locus YGR252W, strain gcn5, stronger effect = lower value 1.21 | locus YHR013C, strain ard1, stronger effect = lower value 1 | locus YHR027C, strain rpn1, stronger effect = lower value 1 | locus YHR030C, strain SLT2, stronger effect = lower value 0.971 and 1.02 | locus YHR079C, strain IRE1 (second series), stronger effect = lower value 0.972 | locus YHR079C, strain IRE1, stronger effect = lower value 1.03 | locus YHR094C, strain hxt1, stronger effect = lower value 0.989 | locus YHR129C, strain ARP1, stronger effect = lower value 0.99 | locus YHR142W, strain chs7, stronger effect = lower value 0.989 | locus YHR200W, strain rpn10, stronger effect = lower value 0.985 | locus YIL066C, strain RNR3, stronger effect = lower value 1 | locus YIL073C, strain SPO22, stronger effect = lower value 0.922 | locus YIL125W, strain kgd1, stronger effect = lower value 0.94 | locus YIR030C, strain dcg1, stronger effect = lower value 0.985 | locus YJL092W, strain hpr5, stronger effect = lower value 0.995 | locus YJL095W, strain BCK1 (second series), stronger effect = lower value 0.992 | locus YJL095W, strain BCK1, stronger effect = lower value 1.05 and 1.02 | locus YJL115W, strain asf1, stronger effect = lower value 1 | locus YJL129C, strain trk1, stronger effect = lower value 0.993 | locus YJL134W, strain LCB3, stronger effect = lower value 0.979 | locus YJL154C, strain vps35, stronger effect = lower value 1 | locus YJL164C, strain tpk1, stronger effect = lower value 0.994 | locus YJL166W, strain qcr8, stronger effect = lower value 0.995 | locus YJL168C, strain set2, stronger effect = lower value 1.01 | locus YJL187C, strain SWE1 (second series), stronger effect = lower value 1.01 | locus YJL187C, strain SWE1, stronger effect = lower value 0.999 | locus YJR043C, strain POL32, stronger effect = lower value 1.01 | locus YJR066W, strain TOR1, stronger effect = lower value 0.959 | locus YKL009W, strain mrt4, stronger effect = lower value 0.954 | locus YKL068W, stronger effect = lower value 0.98 | locus YKL085W, strain MDH1 (second series), stronger effect = lower value 0.981 | locus YKL085W, strain MDH1, stronger effect = lower value 0.981 | locus YKL160W, strain elf1, stronger effect = lower value 0.987 | locus YKL190W, strain CNB1, stronger effect = lower value 0.985 | locus YKR001C, strain vps1, stronger effect = lower value 0.975 | locus YKR026C, strain gcn3, stronger effect = lower value 1 | locus YKR091W, strain srl3, stronger effect = lower value 1 | locus YLL001W, strain dnm1, stronger effect = lower value 0.967 | locus YLL026W, stronger effect = lower value 0.997 | locus YLL041C, strain sdh2, stronger effect = lower value 0.998 | locus YLR027C, strain aat2, stronger effect = lower value 1 | locus YLR039C, strain RIC1, stronger effect = lower value 0.987 | locus YLR058C, strain SHM2, stronger effect = lower value 0.991 | locus YLR102C, strain apc9, stronger effect = lower value 0.957 | locus YLR113W, strain HOG1, stronger effect = lower value 1.02 | locus YLR221C, strain rsa3, stronger effect = lower value 0.995 | locus YLR258W, strain gsy2, stronger effect = lower value 0.998 | locus YLR262C, strain YPT6 (second series), stronger effect = lower value 0.998 | locus YLR262C, strain YPT6, stronger effect = lower value 1 | locus YLR268W, strain sec22, stronger effect = lower value 0.963 | locus YLR320W, strain mms22, stronger effect = lower value 0.992 | locus YLR330W, strain CHS5, stronger effect = lower value 0.979 | locus YLR342W, strain FKS1 (second series), stronger effect = lower value 1.01 | locus YLR342W, strain FKS1, stronger effect = lower value 0.995 | locus YLR357W, strain rsc2, stronger effect = lower value 1.01 | locus YLR370C, strain arc18, stronger effect = lower value 0.994 | locus YLR371W, strain rom2, stronger effect = lower value 0.98 | locus YLR384C, strain iki3, stronger effect = lower value 1.01 | locus YLR418C, strain cdc73, stronger effect = lower value 1.04 | locus YML016C, strain PPZ1, stronger effect = lower value 0.989 | locus YML032C, strain rad52, stronger effect = lower value 0.985 | locus YML120C, strain ndi1, stronger effect = lower value 0.995 | locus YML124C, strain tub3, stronger effect = lower value 0.991 | locus YMR058W, strain fet3, stronger effect = lower value 1 | locus YMR078C, strain ctf18, stronger effect = lower value 0.982 | locus YMR125W, strain sto1, stronger effect = lower value 0.993 | locus YMR129W, stronger effect = lower value 1 | locus YMR205C, strain PFK2, stronger effect = lower value 0.992 | locus YMR223W, strain ubp8, stronger effect = lower value 0.998 | locus YMR231W, strain pep5, stronger effect = lower value 1 | locus YMR263W, strain SAP30, stronger effect = lower value 0.995 | locus YMR307W, strain GAS1, stronger effect = lower value 1.19 | locus YNL067W, strain RPL9B, stronger effect = lower value 1.02 | locus YNL071W, strain lat1, stronger effect = lower value 1 | locus YNL153C, strain GIM3, stronger effect = lower value 1.03 | locus YNL183C, strain NPR1, stronger effect = lower value 0.947 | locus YNL209W, strain ssb2, stronger effect = lower value 0.998 | locus YNL233W, strain BNI4, stronger effect = lower value 1.03 | locus YNL248C, strain rpa49, stronger effect = lower value 0.994 | locus YNL250W, strain rad50, stronger effect = lower value 0.981 | locus YNL271C, strain bni1, stronger effect = lower value 0.997 | locus YNL298W, strain CLA4, stronger effect = lower value 0.989 | locus YNL307C, strain MCK1, stronger effect = lower value 0.98 | locus YNL322C, strain KRE1 (second series), stronger effect = lower value 0.998 | locus YNL322C, strain KRE1, stronger effect = lower value 0.987 | locus YNR049C, strain mso1, stronger effect = lower value 0.999 | locus YNR052C, strain pop2, stronger effect = lower value 0.994 | locus YOL012C, strain htz1 0.994 | locus YOL147C, strain pex11, stronger effect = lower value 0.985 | locus YOR001W, strain rrp6, stronger effect = lower value 0.984 | locus YOR061W, strain CKA2, stronger effect = lower value 0.99 | locus YOR069W, strain VPS5, stronger effect = lower value 0.981 | locus YOR070C, strain gyp1, stronger effect = lower value 0.996 | locus YOR080W, strain dia2, stronger effect = lower value 1 | locus YOR083W, strain WHI5, stronger effect = lower value 0.985 | locus YOR106W, strain vam3, stronger effect = lower value 1.02 | locus YOR136W, strain idh2, stronger effect = lower value 0.987 | locus YOR144C, strain elg1, stronger effect = lower value 0.987 | locus YOR184W, strain ser1, stronger effect = lower value 0.963 | locus YOR231W, strain MKK1, stronger effect = lower value 1.03 | locus YOR265W, strain rbl2, stronger effect = lower value 1.01 | locus YOR270C, strain vph1, stronger effect = lower value 0.99 | locus YOR290C, strain snf2, stronger effect = lower value 1.02 | locus YOR316C, strain cot1, stronger effect = lower value 0.988 | locus YPL051W, strain arl3, stronger effect = lower value 0.997 | locus YPL078C, strain atp4, stronger effect = lower value 0.996 | locus YPL106C, strain sse1, stronger effect = lower value 0.963 | locus YPL240C, strain hsp82, stronger effect = lower value 0.985 | locus YPL256C, strain CLN2, stronger effect = lower value 1.02 | locus YPR119W, strain clb2, stronger effect = lower value 0.976 | locus YPR141C, strain kar3, stronger effect = lower value 0.979 | locus YPR163C, strain tif3, stronger effect = lower value 0.993 | locus YPR167C, strain met16, stronger effect = lower value 0.97 | strain wtn01, stronger effect = lower value 0.971
